Composite z-score and z-score data for 26 molecules are collected here from PubChem BioAssay.

Calls of active or inactive are those of the source. Unless noted, how the calls were made is not given here.

Assay [1] concerns XIP peptide (Xip251-270) binding. Briefly: small-molecule binders of XIP peptide, primary screen, biochemical, small-molecule microarray, fluorescence 635/667 nm, 0.1 µg/mL protein (AID 1182). To be noted: fluorescent protein binding, 635 nm, higher = more signal, called active from +8 up or from −8 down.
The subject of the next assay is XIP peptide (Xip251-270). Kind of assay: small-molecule binders of XIP peptide, primary screen, biochemical, small-molecule microarray, fluorescence 635/667 nm, 0.5 µg/mL protein (AID 1183). To be noted: small-molecule microarray binding, fluorescence 635 nm; higher = more signal.
Assay [2] can be described thus: Plasmodium falciparum growth inhibition, primary screen, strain 3D7, DAPI fluorescence, 100 nL (AID 1184).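 Further: parasites grown inside human red blood cells in medium with human serum.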 To be noted: P. falciparum 3D7 growth, 3 d, higher = more signal.
Assay [3] addresses Homeobox protein Hox-A13 (Mus musculus) (UniProt Q62424). Briefly: inhibitors of HoxA13-DNA binding, primary screen, biochemical, fluorescence polarization, labeled oligonucleotide (AID 1185). To be noted: 15 min, higher = more signal, called active from +8 up or from −8 down.
Assay [4] can be described thus: inhibitors of hydroxyurea-induced Chk1 phosphorylation, primary screen, imaging, HeLa, phospho-Chk1 antibody, percent positive cells (AID 1186). To be noted: hydroxyurea-induced phospho-Chk1 immunofluorescence imaging, higher = more signal.
Assay [5] is described as follows: inhibitors of hydroxyurea-induced Chk1 phosphorylation, primary screen, imaging, HeLa, phospho-Chk1 nuclear intensity (AID 1187). To be noted: hydroxyurea-induced phospho-Chk1 immunofluorescence imaging, higher = more signal.

Homeobox protein Hox-A13 (Mus musculus), sequence (Q62424 whole entry, looked up): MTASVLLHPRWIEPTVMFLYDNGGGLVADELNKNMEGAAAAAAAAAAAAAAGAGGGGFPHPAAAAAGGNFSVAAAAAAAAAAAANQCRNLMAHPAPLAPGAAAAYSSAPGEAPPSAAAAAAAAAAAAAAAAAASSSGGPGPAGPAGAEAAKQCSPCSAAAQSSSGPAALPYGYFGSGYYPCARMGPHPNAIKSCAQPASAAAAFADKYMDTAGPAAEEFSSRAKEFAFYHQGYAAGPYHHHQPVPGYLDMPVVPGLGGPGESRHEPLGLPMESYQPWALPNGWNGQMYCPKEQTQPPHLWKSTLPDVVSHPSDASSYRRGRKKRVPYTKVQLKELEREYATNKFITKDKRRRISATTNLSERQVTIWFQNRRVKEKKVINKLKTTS

In the case of `CCCC[C@@H]1C[C@H]1[C@@H](NC(=O)c1cccs1)c1ccc(C(F)(F)F)cc1`, the values for the composite z-score (in assay [1]; in the assay on XIP peptide (Xip251-270)) were -0.011 (inactive) and -0.289, respectively. The z-score was -0.41 in assay [2], -0.891 (inactive) in assay [3], 0.984 (inactive) in assay [4] and 0.516 (inactive) in assay [5].

For the molecule `C=CCNC(=O)[C@H]1[C@@H]2C(=O)O[C@@H](c3ccccc3)[C@@H](c3ccccc3)N2[C@@H](c2ccc(O)cc2)[C@]12C(=O)N(C(=O)OCCOC)c1ccccc12`, the composite z-score in assay [1] is 0.995 (inactive); with XIP peptide (Xip251-270), 0.742. Moreover, the z-score in assay [2] is -1.38; in assay [3], -3.73 (inactive); in assay [4] it was 0.175 (inactive); in assay [5] it was -0.0776 (inactive).

Take `COCC1=C2[C@@H](CCc3ccccc3)OB(O)C[C@@H]2[C@@H]2C(=O)C=CC(=O)[C@@H]2C1`: the figures for the composite z-score (in assay [1]; in the assay on XIP peptide (Xip251-270)) were 0.796 (inactive) and -0.154, respectively. Also, the z-score was -1.28 in assay [2], -6.27 (inactive) in assay [3], 0.162 (inactive) in assay [4] and 0.398 (inactive) in assay [5].

`COCCOC(=O)N1C(=O)[C@@]2(c3cc(C#CC4=CCCCC4)ccc31)[C@H](c1ccccc1OCCO)N1[C@H](c3ccccc3)[C@H](c3ccccc3)OC(=O)[C@H]1[C@@H]2C(=O)Nc1nc2ccccc2s1`: the composite z-score in assay [1] was 0.469 (inactive); in the assay with XIP peptide (Xip251-270), 0.484. The z-score is -1.8 in assay [2], 3.53 (inactive) in assay [3], 0.325 (inactive) in assay [4] and 0.587 (inactive) in assay [5].

Turning to `CCCCCCc1nc(C2CC2)cc2c1[Si](C(C)C)(C(C)C)OC2`, the composite z-score in assay [1] was -0.18 (inactive); in the assay with XIP peptide (Xip251-270), 0.259. The z-score is -1.47 in assay [2], 0.321 (inactive) in assay [3], -0.186 (inactive) in assay [4] and -0.0437 (inactive) in assay [5].

For `NCCCCCNC(=O)[C@@H]1C[C@@H]2C(=O)NCC(=O)N2[C@@H]1c1cccc(OCCO)c1`, the composite z-score in assay [1] was 0.318 (inactive); with XIP peptide (Xip251-270), 0.782. The z-score is -1.28 in assay [2], -1.43 (inactive) in assay [3], 0.518 (inactive) in assay [4] and 0.503 (inactive) in assay [5].

Regarding `COCCOC(=O)N1C(=O)[C@@]2(c3cc(C#CCCO)ccc31)[C@H](C(=O)Nc1nc3ccccc3s1)[C@H]1C(=O)O[C@H](c3ccccc3)[C@H](c3ccccc3)N1[C@@H]2c1ccccc1OCCO`, the composite z-score in assay [1] is 0.0261 (inactive); in the assay on XIP peptide (Xip251-270) it was 0.73. Besides, the z-score in assay [2] was -1.68; in assay [3], 2.62 (inactive); in assay [4], 0.225 (inactive); in assay [5] it was 0.416 (inactive).

As for `COc1cc2c(cc1OC)CN(C(=O)[C@@H]1[C@H]3C(=O)O[C@H](c4ccccc4)[C@H](c4ccccc4)N3[C@H](c3ccc(OCCO)cc3)[C@@]13C(=O)Nc1ccc(C#CC4(O)CCCCCC4)cc13)CC2`, the composite z-score is 0.784 (inactive) in assay [1] and 0.684 with XIP peptide (Xip251-270). Besides, the z-score in assay [2] is -2.06; in assay [3], 3.75 (inactive); in assay [4], -0.124 (inactive); in assay [5], 0.041 (inactive).

For `COCCOC(=O)N1C(=O)[C@@]2(c3cc(C#CCC(C(=O)OC)C(=O)OC)ccc31)[C@H](C(=O)N1CCc3cc(OC)c(OC)cc3C1)[C@H]1C(=O)O[C@H](c3ccccc3)[C@H](c3ccccc3)N1[C@@H]2c1ccc(OCCO)cc1`, the composite z-score in assay [1] was 0.655 (inactive); in the assay on XIP peptide (Xip251-270), 0.749. Further, the z-score in assay [2] is -2.1; in assay [3], 3.49 (inactive); in assay [4], -0.0997 (inactive); in assay [5] it was 0.159 (inactive).

In the case of `COc1cc(OC)c(C(O)C2C=CC3C(=O)N(c4ccccc4)C(=O)C3N2Nc2ccccc2)cc1Br` (stereo unspecified), the figures for the composite z-score (in assay [1]; with XIP peptide (Xip251-270)) were 1.02 (inactive) and 0.577, respectively. Besides, the z-score in assay [2] is 0.0461; in assay [3] it was -3.38 (inactive); in assay [4] it was -0.754 (inactive); in assay [5] it was -0.747 (inactive).

In the case of `O=C1NC(=O)C2C1C=CC(C(O)c1cccc3ccccc13)N2Nc1ccc(Cl)cc1Cl` (stereo unspecified), the results for the composite z-score (in assay [1]; with XIP peptide (Xip251-270)) were 1.46 (inactive) and 0.497, respectively. Further, the z-score in assay [2] was -0.0879; in assay [3], -4.57 (inactive); in assay [4], 0.461 (inactive); in assay [5], 0.3 (inactive).

With `CCOC(=O)C[C@H]1[C@H](OC(=O)Cc2ccc3c(c2)OCO3)[C@@H](NC(=O)Cc2ccc(OC)cc2)c2cc(OCCCO)ccc2N1C(=O)c1ccc2ccccc2n1`, the figures for the composite z-score (in assay [1]; with XIP peptide (Xip251-270)) were -0.16 (inactive) and 0.0481, respectively. Besides, the z-score in assay [2] is -0.919; in assay [3] it was -3.37 (inactive); in assay [4], -0.996 (inactive); in assay [5] it was -0.347 (inactive).

`CN(C)C(=O)[C@@]1(CCS(=O)(=O)c2ccccc2)N=C(c2ccc(OCCCO)cc2)O[C@H]1c1ccccc1`: the composite z-score in assay [1] is 0.77 (inactive); with XIP peptide (Xip251-270) it was 0.704. In addition, the z-score in assay [2] was -1.48; in assay [3] it was -6.87 (inactive); in assay [4] it was -0.13 (inactive); in assay [5] it was -0.0208 (inactive).

Consider `CN1C(=O)C2C=CC(C(O)c3cccc(O)c3)N(Nc3ccccc3)C2C1=O` (stereo unspecified), for which the values for the composite z-score (in assay [1]; with XIP peptide (Xip251-270)) were -0.252 (inactive) and -0.0631, respectively. Further, the z-score in assay [2] is 0.655; in assay [3], -0.751 (inactive); in assay [4], 0.0011 (inactive); in assay [5], 0.118 (inactive).

`COC(=O)[C@@]1(Cc2ccccc2)[C@H]2c3cc(C(=O)N(C)C)n(CCc4ccc(O)c(OC)c4)c3C[C@H]2CN1C(=O)c1ccccc1`: the figures for the composite z-score (in assay [1]; with XIP peptide (Xip251-270)) were 0.132 (inactive) and -0.358, respectively. For the same molecule, the z-score is 0.692 in assay [2], -0.394 (inactive) in assay [3], 0.727 (inactive) in assay [4] and 0.652 (inactive) in assay [5].

`COCCOC(=O)N1C(=O)[C@@]2(c3cc(C#CC4=CCCCC4)ccc31)[C@H](c1ccc(O)cc1)N1[C@H](c3ccccc3)[C@H](c3ccccc3)OC(=O)[C@H]1[C@@H]2C(=O)N1CCN(c2ncccn2)CC1`: the figures for the composite z-score (in assay [1]; in the assay with XIP peptide (Xip251-270)) were -0.0719 (inactive) and 0.306, respectively. The z-score in assay [2] was 0.145; in assay [3], -0.674 (inactive); in assay [4], -0.231 (inactive); in assay [5], -0.758 (inactive).

Take `CC(=O)c1ccc(C(O)C2C=CC3C(=O)N(c4ccccc4)C(=O)C3N2Nc2ccc(C#N)cc2)cc1` (stereo unspecified): the composite z-score in assay [1] was -0.305 (inactive); in the assay with XIP peptide (Xip251-270) it was 0.441. The z-score in assay [2] is 0.981; in assay [3], -4.75 (inactive); in assay [4], 0.293 (inactive); in assay [5], -0.211 (inactive).

For `Cc1cc(C)cc(N2C(=O)CSC2c2cccc([N+](=O)[O-])c2)c1` (stereo unspecified), the composite z-score is 0.397 (inactive) in assay [1] and 0.521 in the assay with XIP peptide (Xip251-270). The z-score was -0.0855 in assay [2], 0.0457 (inactive) in assay [3], -0.251 (inactive) in assay [4] and -0.335 (inactive) in assay [5].

In the case of `O=C1OCC=C[C@H]2OC34C=CCN(c5ccc(Cl)cc5)C(=O)[C@H]3N(CCO)C(=O)[C@@H]4[C@@H]12` (stereo partly specified), the composite z-score in assay [1] is -0.0292 (inactive); in the assay on XIP peptide (Xip251-270), -0.457. For the same molecule, the z-score was 1.05 in assay [2], -2.74 (inactive) in assay [3], -0.435 (inactive) in assay [4] and -0.457 (inactive) in assay [5].

For `CC(C)C[C@@H]1NC(=O)[C@@H]2C[C@H](C(=O)NCCCCCN)[C@H](c3ccc(O)cc3)N2C1=O`, the composite z-score was 0.0938 (inactive) in assay [1] and 0.725 in the assay with XIP peptide (Xip251-270). For the same molecule, the z-score in assay [2] is 0.179; in assay [3] it was -1.88 (inactive); in assay [4] it was -0.223 (inactive); in assay [5], 0.0212 (inactive).

Take `N#Cc1ccc(NN2C(C(O)c3ccc(F)cc3)C=CC3C(=O)N(c4ccccc4)C(=O)C32)cc1` (stereo unspecified): the composite z-score in assay [1] is 0.536 (inactive); in the assay with XIP peptide (Xip251-270), 0.634. In addition, the z-score in assay [2] is -0.573; in assay [3], -0.0009 (inactive); in assay [4], -0.0909 (inactive); in assay [5], -0.0009 (inactive).

As for `Cc1ccc(S[C@]2(C(=O)O)CC(=O)N(C3Cc4ccccc4C3)[C@@H]2c2ccc(CO)cc2)cc1`, the composite z-score in assay [1] was 1.36 (inactive); in the assay with XIP peptide (Xip251-270), -0.669. Besides, the z-score is 1.58 in assay [2], -3.97 (inactive) in assay [3], 0.172 (inactive) in assay [4] and 0.129 (inactive) in assay [5].

Consider `Cc1cc(C)c(C(O)C2C=CC3C(=O)N(c4ccccc4)C(=O)C3N2Nc2ccc(C(C)C)cc2)c(C)c1` (stereo unspecified), for which the results for the composite z-score (in assay [1]; in the assay with XIP peptide (Xip251-270)) were 1.21 (inactive) and 0.736, respectively. Moreover, the z-score was -0.701 in assay [2], -3.21 (inactive) in assay [3], 0.609 (inactive) in assay [4] and 0.335 (inactive) in assay [5].

For `CN(C)C(=O)[C@]1(CCS(=O)(=O)c2ccccc2)N=C(c2ccc(OCCCO)cc2)O[C@@H]1c1ccccc1N=[N+]=[N-]`, the composite z-score in assay [1] was 1.1 (inactive); with XIP peptide (Xip251-270) it was 0.821. In addition, the z-score is -2.34 in assay [2], -3.11 (inactive) in assay [3], -0.197 (inactive) in assay [4] and -0.447 (inactive) in assay [5].

Take `C=CCOC(=O)[C@H]1[C@@H]2C(=O)O[C@@H](c3ccccc3)[C@@H](c3ccccc3)N2[C@@H](c2ccc(OCCOC(=O)[C@@H]3C[C@@H]4C(=O)N[C@@H](CCCCNC(C)=O)C(=O)N4[C@@H]3c3ccc(O)cc3)cc2)[C@]12C(=O)Nc1ccc(I)cc12`: the composite z-score in assay [1] was 0.875 (inactive); in the assay with XIP peptide (Xip251-270), 0.811. The z-score in assay [2] is -1.96; in assay [3] it was -0.356 (inactive); in assay [4], -0.235 (inactive); in assay [5], 0.0348 (inactive).

For the molecule `C=CC[C@]1(C(=O)O)COC(c2ccc(OCCCO)cc2)=N1`, the composite z-score in assay [1] is 0.324 (inactive); in the assay with XIP peptide (Xip251-270), 0.614. The z-score was -0.12 in assay [2], -0.685 (inactive) in assay [3], -0.173 (inactive) in assay [4] and -0.315 (inactive) in assay [5].
